From PubChem BioAssay AID1159580 (chemical genetic matrix, 2015)
About 2,000 (36%) of roughly 5,500 compounds were called active. Inconclusive results (about 18%) are left out. Some of the results follow. Values without a mark were called inactive. Cut-off read from the data, not from the text of the source: active = normalized growth mostly below about 0.91 (no sharp cut-off); inconclusive = no clear call, values can overlap the other calls; inactive = mostly above about 0.92.

Assay: chemical genetic growth profiling, strain panel (AID 1159580);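 note: tested at 20 µM; growth read once vehicle control cultures reached saturation at 30 °C; 1 = growth at the plate median or of vehicle wells; lower values mean less growth of the strain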
Details: growth OD

CC(=O)Oc1cc(-c2coc3cc(OC(C)=O)c(OC(C)=O)c(OC(C)=O)c3c2=O)cc(OC(C)=O)c1OC(C)=O
normalized growth (S. cerevisiae deletion strains, locus YKL009W, strain mrt4, hits give low values): 1.05 | normalized growth (S. cerevisiae deletion strains, locus YKL068W, hits give low values): 1.01 | normalized growth (S. cerevisiae deletion strains, locus YKL085W, strain MDH1 (second series), hits give low values): 1.01 | normalized growth (S. cerevisiae deletion strains, locus YKL085W, strain MDH1, hits give low values): 1.01 | normalized growth (S. cerevisiae deletion strains, locus YKL160W, strain elf1, hits give low values): 0.926 | normalized growth (S. cerevisiae deletion strains, locus YKL190W, strain CNB1, hits give low values): 0.888 (active) | normalized growth (S. cerevisiae deletion strains, locus YKR001C, strain vps1, hits give low values): 0.962 | normalized growth (S. cerevisiae deletion strains, locus YKR026C, strain gcn3, hits give low values): 0.979 | normalized growth (S. cerevisiae deletion strains, locus YKR091W, strain srl3, hits give low values): 0.985 | normalized growth (S. cerevisiae deletion strains, locus YLL001W, strain dnm1, hits give low values): 0.918 | normalized growth (S. cerevisiae deletion strains, locus YLL026W, hits give low values): 0.966 | normalized growth (S. cerevisiae deletion strains, locus YLL041C, strain sdh2, hits give low values): 0.967 | normalized growth (S. cerevisiae deletion strains, locus YLR027C, strain aat2, hits give low values): 0.964 | normalized growth (S. cerevisiae deletion strains, locus YLR039C, strain RIC1, hits give low values): 0.635 (active) | normalized growth (S. cerevisiae deletion strains, locus YLR058C, strain SHM2, hits give low values): 0.272 (active) | normalized growth (S. cerevisiae deletion strains, locus YLR102C, strain apc9, hits give low values): 1.03 | normalized growth (S. cerevisiae deletion strains, locus YLR113W, strain HOG1, hits give low values): 1.11 | normalized growth (S. cerevisiae deletion strains, locus YLR221C, strain rsa3, hits give low values): 0.911 | normalized growth (S. cerevisiae deletion strains, locus YLR258W, strain gsy2, hits give low values): 0.963 | normalized growth (S. cerevisiae deletion strains, locus YLR262C, strain YPT6 (second series), hits give low values): 0.887 | normalized growth (S. cerevisiae deletion strains, locus YLR262C, strain YPT6, hits give low values): 0.89 | normalized growth (S. cerevisiae deletion strains, locus YLR268W, strain sec22, hits give low values): 0.889 | normalized growth (S. cerevisiae deletion strains, locus YLR320W, strain mms22, hits give low values): 0.9 | normalized growth (S. cerevisiae deletion strains, locus YLR342W, strain FKS1 (second series), hits give low values): 0.659 (active) | normalized growth (S. cerevisiae deletion strains, locus YLR342W, strain FKS1, hits give low values): 0.904 (active) | normalized growth (S. cerevisiae deletion strains, locus YLR357W, strain rsc2, hits give low values): 0.77 (active) | normalized growth (S. cerevisiae deletion strains, locus YLR370C, strain arc18, hits give low values): 0.909 (active) | normalized growth (S. cerevisiae deletion strains, locus YLR371W, strain rom2, hits give low values): 0.801 (active) | normalized growth (S. cerevisiae deletion strains, locus YLR384C, strain iki3, hits give low values): 0.965 | normalized growth (S. cerevisiae deletion strains, locus YLR418C, strain cdc73, hits give low values): 0.782 (active) | normalized growth (S. cerevisiae deletion strains, locus YML016C, strain PPZ1, hits give low values): 0.71 (active) | normalized growth (S. cerevisiae deletion strains, locus YML032C, strain rad52, hits give low values): 0.83 (active) | normalized growth (S. cerevisiae deletion strains, locus YML120C, strain ndi1, hits give low values): 0.898 (active) | normalized growth (S. cerevisiae deletion strains, locus YML124C, strain tub3, hits give low values): 1 | normalized growth (S. cerevisiae deletion strains, locus YMR058W, strain fet3, hits give low values): 0.698 (active) | normalized growth (S. cerevisiae deletion strains, locus YMR078C, strain ctf18, hits give low values): 1.01 | normalized growth (S. cerevisiae deletion strains, locus YMR125W, strain sto1, hits give low values): 1.03 | normalized growth (S. cerevisiae deletion strains, locus YMR129W, hits give low values): 0.98 | normalized growth (S. cerevisiae deletion strains, locus YMR205C, strain PFK2, hits give low values): 0.896 | normalized growth (S. cerevisiae deletion strains, locus YMR223W, strain ubp8, hits give low values): 0.938 | normalized growth (S. cerevisiae deletion strains, locus YMR231W, strain pep5, hits give low values): 0.924 (active) | normalized growth (S. cerevisiae deletion strains, locus YMR263W, strain SAP30, hits give low values): 0.734 (active) | normalized growth (S. cerevisiae deletion strains, locus YMR307W, strain GAS1, hits give low values): 0.67 | normalized growth (S. cerevisiae deletion strains, locus YNL067W, strain RPL9B, hits give low values): 0.848 (active) | normalized growth (S. cerevisiae deletion strains, locus YNL071W, strain lat1, hits give low values): 0.979 | normalized growth (S. cerevisiae deletion strains, locus YNL183C, strain NPR1, hits give low values): 0.988 | normalized growth (S. cerevisiae deletion strains, locus YNL209W, strain ssb2, hits give low values): 0.785 (active) | normalized growth (S. cerevisiae deletion strains, locus YNL233W, strain BNI4, hits give low values): 0.824 (active) | normalized growth (S. cerevisiae deletion strains, locus YNL248C, strain rpa49, hits give low values): 0.945 | normalized growth (S. cerevisiae deletion strains, locus YNL250W, strain rad50, hits give low values): 1.06 | normalized growth (S. cerevisiae deletion strains, locus YNL271C, strain bni1, hits give low values): 1.01 | normalized growth (S. cerevisiae deletion strains, locus YNL298W, strain CLA4, hits give low values): 0.998 | normalized growth (S. cerevisiae deletion strains, locus YNL307C, strain MCK1, hits give low values): 1.02 | normalized growth (S. cerevisiae deletion strains, locus YNL322C, strain KRE1 (second series), hits give low values): 0.972 | normalized growth (S. cerevisiae deletion strains, locus YNL322C, strain KRE1, hits give low values): 0.767 (active) | normalized growth (S. cerevisiae deletion strains, locus YNR049C, strain mso1, hits give low values): 0.979 | normalized growth (S. cerevisiae deletion strains, locus YNR052C, strain pop2, hits give low values): 0.658 (active) | normalized growth (S. cerevisiae deletion strains, locus YOL012C, strain htz1): 0.316 | normalized growth (S. cerevisiae deletion strains, locus YOL147C, strain pex11, hits give low values): 0.694 (active) | normalized growth (S. cerevisiae deletion strains, locus YOR001W, strain rrp6, hits give low values): 0.859 (active) | normalized growth (S. cerevisiae deletion strains, locus YOR061W, strain CKA2, hits give low values): 0.887 (active) | normalized growth (S. cerevisiae deletion strains, locus YOR069W, strain VPS5, hits give low values): 0.904 (active) | normalized growth (S. cerevisiae deletion strains, locus YOR070C, strain gyp1, hits give low values): 0.937 | normalized growth (S. cerevisiae deletion strains, locus YOR080W, strain dia2, hits give low values): 0.899 (active) | normalized growth (S. cerevisiae deletion strains, locus YOR083W, strain WHI5, hits give low values): 0.908 | normalized growth (S. cerevisiae deletion strains, locus YOR106W, strain vam3, hits give low values): 0.778 (active) | normalized growth (S. cerevisiae deletion strains, locus YOR136W, strain idh2, hits give low values): 1 | normalized growth (S. cerevisiae deletion strains, locus YOR144C, strain elg1, hits give low values): 0.797 (active) | normalized growth (S. cerevisiae deletion strains, locus YOR184W, strain ser1, hits give low values): 0.905 | normalized growth (S. cerevisiae deletion strains, locus YOR231W, strain MKK1, hits give low values): 1.05 | normalized growth (S. cerevisiae deletion strains, locus YOR265W, strain rbl2, hits give low values): 0.946 | normalized growth (S. cerevisiae deletion strains, locus YOR270C, strain vph1, hits give low values): 0.564 (active) | normalized growth (S. cerevisiae deletion strains, locus YOR290C, strain snf2, hits give low values): 0.322 (active) | normalized growth (S. cerevisiae deletion strains, locus YOR316C, strain cot1, hits give low values): 1.02 | normalized growth (S. cerevisiae deletion strains, locus YPL051W, strain arl3, hits give low values): 0.847 (active) | normalized growth (S. cerevisiae deletion strains, locus YPL055C, strain LGE1, hits give low values): 0.751 (active) | normalized growth (S. cerevisiae deletion strains, locus YPL078C, strain atp4, hits give low values): 0.772 (active) | normalized growth (S. cerevisiae deletion strains, locus YPL106C, strain sse1, hits give low values): 0.869 | normalized growth (S. cerevisiae deletion strains, locus YPL240C, strain hsp82, hits give low values): 0.961 | normalized growth (S. cerevisiae deletion strains, locus YPL256C, strain CLN2, hits give low values): 1.12 | normalized growth (S. cerevisiae deletion strains, locus YPR119W, strain clb2, hits give low values): 1.03 | normalized growth (S. cerevisiae deletion strains, locus YPR141C, strain kar3, hits give low values): 1.03 | normalized growth (S. cerevisiae deletion strains, locus YPR163C, strain tif3, hits give low values): 0.989 | normalized growth (S. cerevisiae deletion strains, locus YPR167C, strain met16, hits give low values): 0.953 | normalized growth (S. cerevisiae deletion strains, strain wtn01, hits give low values): 0.882 (active) | normalized growth (S. cerevisiae strains, strain wild type, hits give low values): 0.75 (active)
